Screen size: about 53,000 sequences; about 3,700 (7%) were called active. Many of the other results were omitted from the sample, so actives are more common in it than they were. Values without a mark were called inactive.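 The calls were made as follows: active = gene knockdowns whose robust z-score for IL-1 alpha signal is at least 2 or at most -2, so actives lie on both sides; inactive = the rest.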
Experiment: Components of the Cytosolic LPS Sensing Pathway: Gene Identification via Genome-wide siRNA Screen;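 also: robust z of the log signal after scaling to non-targeting control siRNA wells of the plate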
Details: RAW264.7 macrophages, IL-1a HTRF, actives lie on both sides, screened at 100 nM (by protocol), cells primed 5 h with Pam3CSK4 first
Outline: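 Cells (RAW264.7, 1×10^4 per well) were transfected with siRNA at 100 nM and cultured 48h at 37 degrees C. Pam3CSK4 was added for 5 hours; LipidA transfection followed for 24 hour. IL-1a was then measured by HTRF.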

In order of falling z-score:
1. GGUAAGCUAGGUUGCCCACTT against Gabarapl1  1.91
2. CGUAGACUUAACCUACAAATT against Dync2h1  1.88
3. GGACCAUUCUUGCGUUCGUTT against Cacng7  1.66
4. GGACGGUAACAACUACAAUTT against Polg  1.63
5. GCCAGUCAUUAUAGUUAACTT against Slc47a1  1.57
6. CCAGAAUGUCACUGCCAGUTT against Zfy1  1.34
7. GGGCUGGUCAUUUACUAAGTT against Cdh22  1.32
8. GCUAGAGUACAGCAAGCUGTT against Aifm3  1.21
9. GGGUGUUAGAAAUCAUUAUTT against Dgkd  1.19
10. GGCCAGGUAACUCUUACAATT against Trpv1  1.12
11. AAAAAACAGCACCCUGAUGTT against Olfr204  1.1
12. CCGAUUAGAAAAGACCAAATT against Ccdc25  0.727
13. GGGUUAAGGUAGUUUCUAATT against 4930579C12Rik  0.613
14. GCGCAAACUUUAAUAACACTT against Zkscan1  0.604
15. CCUUAAAACAGAUCCACUUTT against Nell2  0.473
16. GGUCAACCUUGAACUAAUATT against Dhx57  0.452
17. GGCUAAUAGACUUAUUAGGTT against Cdip1  0.45
18. CCACAAUCAUUAACAAGCUTT against Arl6  0.389
19. GGGUGAUCGCACGAUUGAGTT against Casq2  0.364
20. GGAACAAGAGAAUGAUGAATT against Col5a2  0.343
21. GGGUCAUCCAAAUGGUUUGTT against Grm6  0.323
22. CGAAGAUUAAUUUUGCUCATT against Lrrtm2  0.316
23. CGUGGUAGUGAAAAUUGAGTT against Xbp1  0.282
24. GGUAAACCAAACAAAACCATT against Rpl35a  0.264
25. GGGAUCAGAACAAGUAUAATT against Klc1  0.257
26. GGUUGCUAGUGCUAAGGACTT against Pdlim2  0.245
27. GGUCAGCAUUAUCAAGCCUTT against Hsd11b2  0.159
28. CCUGUGAAUACUUUCACUCTT against Bok  0.115
29. GGAACUUCAGAGUAAACCUTT against H2-T23  0.096
30. GGAGGUUGUGAUCUUGAAATT against Tbc1d23  -0.000244
31. GGAAGAACCACCACAAACUTT against Cstdc2  -0.0281
32. GGUUCAAGAGGAGACUACUTT against BC005624  -0.127
33. CCUGGAGAGUGAUACGUUCTT against Serpina1f  -0.228
34. GCUGUUCUAUCAGACCUUUTT against Cyp2b10  -0.236
35. CGCAACCUGUCACAUAAUATT against Bmpr2  -0.238
36. GGAAUAUGUGUGGACUAGATT against Tor3a  -0.265
37. GGAUCUUGAGUUGGAGUCCTT against Nupr1l  -0.319
38. GGUGUCCAACAAGCUCAAGTT against F8a  -0.337
39. GGCCGCAUACUGAUGAAAGTT against Scgn  -0.395
40. GGCUCCUGUGCAUAUCUAATT against Olfr116  -0.449
41. GGACCAAGGAAUAUUUCCCTT against Serpinb9b  -0.564
42. CGAGACUCUAUCUUUGUCCTT against St3gal3  -0.785
43. GGAUUAAAGGCCAUAAGGATT against Zfp747  -0.813
44. GGACAAUGUGAUGAAGAUUTT against Fgfr3  -0.843
45. GCCUCAUCAAUCCACUGCATT against Mtss2  -0.956
46. GCUGUUUUGAGGAGCCUUCTT against Zfp410  -0.962
47. GGAAGAAAUUCCUAAUGAATT against Igsf11  -1.01
48. GGACAAGUUGUUGGACUACTT against Hltf  -1.02
49. CCACCACAGCUGAAGUCAGTT against Fen1  -1.08
50. GGAAGUUUUGGGAGUGUGUTT against Map3k20  -1.08
51. GGACAGUGUCUAGAUAUUGTT against Fbln5  -1.18
52. GGGAGUUGUAGUAUUAGUATT against Zfp94  -1.19
53. GGAGAACAACAGUAAUUACTT against Reps2  -1.28
54. GGAAAUGAAGCUCAUGGAATT against Dcdc5  -1.44
55. GGAGUUUGGUAAAAUUGACTT against Dhrs7  -1.7
56. GGAAAAUGGCAGAAAUGAATT against Vps26a  -1.97

In the case of GGCUUUGGCAUGAUUGGCCTT against Tmem214, the z-score is reported as -2.72 (active).
For GGGUUAGCCAGAGCUCUAATT against N4bp2l1, the z-score was 3.03 (active).
With GGGUGUGUUGGAUACCUAUTT against Adig the z-score was 2.03 (active).
In the case of GGAAAUUGGCACCAUUACUTT against St3gal1, the z-score is reported as 2.14 (active).
With GGCUCACAGGACCUAUUUCTT against Col6a6 the z-score was -3.15 (active).
In the case of CCCACUCCGAUAUACUGCUTT against Olfr447, the z-score is reported as 2.2 (active).
In the case of GCGAGUAGGACCAGUGAAATT against Xpo1, the z-score is reported as -2.67 (active).
In the case of CGAGUUUGACCGGACCAUCTT against Ssna1, the z-score is reported as 2.44 (active).
In the case of GCUUUGUUGGGAGUGAAAUTT against Olfr728, the z-score is reported as -2.11 (active).
For GGUGAAAUCCAGGAGUUUUTT against Rnd3, the z-score was 2.02 (active).
In the case of GGUCAAACUUCAAUAGACATT against Zkscan6, the z-score is reported as 2.01 (active).
For GGCUUACAAAAAGUACAUCTT against Tpt1, the z-score was 4.36 (active).
With GGAGACUUAUAACAUGUUUTT against Habp2 the z-score was 2.19 (active).
